In test [1] the test system is HEK293. Nature of the test: Cytotoxic Profiling of Annotated Libraries Using Quantitative High-Throughput Screening (AID 1296008). Further: potency means the concentration at half of the fitted maximal effect. On max response: on the % scale 0 is the no-effect control and ±100 the full control effect. The following applies: Five cell lines viability, CellTiter-Glo ATP luminescence, 48-72 h; max response: hits give low values. In outline: (§1)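 Cells exposed to compounds for 48 or 72 hr at 37 degrees Celsius. Viability read as ATP-coupled luminescence with CellTiter-Glo after 10 min at room temperature.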
In general terms: ATP-based viability assays read luminescence as a measure of living cells.

Test [2] concerns HaCat. The test is described as above. The following applies: Five cell lines viability, CellTiter-Glo ATP luminescence, 48-72 h; max response: hits give low values. In outline: as §1
Test [3] concerns NIH3T3. The description is as above. The following applies: Five cell lines viability, CellTiter-Glo ATP luminescence, 48-72 h; max response: hits give low values. A digest of the protocol: as §1
Test [4] has as its system KB-3-1. The test is described as above. The following applies: Five cell lines viability, CellTiter-Glo ATP luminescence, 48-72 h; max response: hits give low values. In outline: as §1
For test [5], the system named is HACAT. The test can be described thus: qHTS assay to identify novel small-molecules to repurpose for Merkel cell carcinoma treatment (AID 1296009). Conditions: MCC and control cell lines, CellTiter-Glo viability, 72 h; at 44.8 µM (top of the series) unless noted. A digest of the protocol:
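CellTiter-Glo luminescence after 72 hr compound exposure at 37 degree celsius gave cell viability. Libraries NPC and MIPE were run as 8- and 11-point dose responses; RLUs normalized to DMSO (negative) and no-cell (cytotoxicity) controls.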
A general note: Quantitative high-throughput screening tests each substance at several concentrations.

Structures are written as SMILES. Inconclusive results are not listed. A number with no mark means an inactive call. Active and inactive are the calls of the source. The call rests on the fitted dose curve; in most records, active means well fitted inhibition curve with a large enough effect; inconclusive means small, poorly fitted or top-dose-only effect; inactive means flat fitted curve, though single readings scatter.
Further: nearly all actives have a fitted effect of over 60% in size.

As to `CC(C)NC(=O)COc1cccc(-c2nc(Nc3ccc4[nH]ncc4c3)c3ccccc3n2)c1`, the Potency in test [1] was 5.8 µM (active). In addition, in test [2], the max response was -3.54%.

With `C=C(NC(=O)C(=C)NC(=O)c1csc(C2=NC3c4csc(n4)C4NC(=O)c5csc(n5)C(C(C)(O)C(C)O)NC(=O)C5CSC(=N5)/C(=C/C)NC(=O)C(C(C)O)NC(=O)c5csc(n5)C3(CC2)NC(=O)C(C)NC(=O)C(=C)NC(=O)C(C)NC(=O)C(C(C)CC)NC2C=Cc3c(C(C)O)cc(nc3C2O)C(=O)OC4C)n1)C(N)=O` (stereo unspecified), the Potency in test [1] is 1.16 µM (active); in test [3], 4.61 µM (active).

On to `COc1ccc2[nH]c(=O)c3c(c2c1)OC(C)(C)C=C3`, for which, in test [2], the max response is -2%. The call in test [4] was inactive.

In the case of `Cc1cn(CCN2CCN(c3ccccc3-c3cc(C#N)cc(C(=O)NCCCN4CCCC4)c3)CC2)c2ccccc12`, the results for the Potency in test [1] and in test [3] were 14.8 µM (active) and 16.6 µM (active), respectively.

For the compound `C=C1C(=O)O[C@@H]2C3=C(C)CCC[C@]3(C)CC[C@@]12O`, the Potency in test [1] was 8.2 µM (active); in test [3] it was 14.6 µM (active).

Consider `CN(C)C(=O)NC1(c2ccccc2)CCN(CCC[C@]2(c3ccc(Cl)c(Cl)c3)CCCN(C(=O)c3ccccc3)C2)CC1`, for which the Potency in test [1] is 16.4 µM (active); in test [3] it was 20.6 µM (active).

On to `CCC1C(=O)N(C)c2cnc(Nc3ccc(C(=O)NC4CCN(C)CC4)cc3OC)nc2N1C1CCCC1` (stereo unspecified), for which the max response in test [1] is -124%. The Potency in test [3] is 7.31 µM (active).

For the compound `Fc1ccc(-n2cc(CCCCN3CCC4(CC3)OCc3ccccc34)c3ccccc32)cc1`, the Potency in test [1] was 18.4 µM (active); in test [3], 16.4 µM (active).

For the compound `CCc1cnc(N2CCC(c3nc(COc4ccc(-n5cnnn5)cc4)cs3)CC2)nc1`, in test [1], the Potency was 13 µM (active). Moreover, the call in test [2] and in test [5] was inactive. In addition, the max response in test [3] was -9.02%.

With `Cn1cc(-c2cnn3c(N)c(Br)c(C4CCCNC4)nc23)cn1` (stereo unspecified), the Potency in test [1] is 1.03 µM (active); in test [3], 6.51 µM (active).

Regarding `Cc1ccc(O)cc1Nc1ccnc(Nc2cccc(C(N)=O)c2)n1`, the Potency was 14.6 µM (active) in test [1] and 2.31 µM (active) in test [3].

In the case of `Clc1ccc(Nc2nc3ccccc3c3nc(C4CCCCC4)[nH]c23)cc1Cl`, the Potency in test [1] was 11.6 µM (active); in test [3], 20.6 µM (active).

As for `CN(C)Cc1ccc(-c2cnn3c(-c4cccc(NC(=O)c5cccc(C(F)(F)F)c5)c4)ccnc23)cc1`, the Potency in test [1] was 7.31 µM (active); in test [3] it was 16.4 µM (active).

As to `C=C1C(=O)O[C@@H]2C[C@@]3(C)C[C@@H](O)C[C@H](C)C3=C[C@H]12`, the max response in test [2] is -8.34%. In addition, in test [4], the call was inactive.

Regarding `COc1cc([C@H]2O[C@H](c3cc(OC)c4c(c3)OCO4)[C@H](C)[C@H]2C)cc(OC)c1OC`, in test [1], the Potency is 0.893 µM (active). Besides, in test [2], the outcome was inactive. Besides, the outcome in test [5] is “inactive [at 17.4 µM]”.

Consider `C[C@@H]1CCCN1CCc1cc2cc(-c3ccc(C#N)cc3)ccc2o1`, for which the values for the max response in test [2] and in test [4] were -29.3% and -23.6%, respectively.

As for `C/C=C(\C)C(=O)O[C@H]1C=CC(=O)O[C@H]1/C=C/[C@@H](O)[C@H](C)O`, the max response in test [2] was -16.7%; in test [4], -19.4%.

For `COc1ccc(Oc2c(Cl)cnn(-c3cc(C)cc(C)c3)c2=O)cc1`, the Potency in test [1] is 8.2 µM (active); in test [3], 25.9 µM (active).

Turning to `COc1cccc(OCCCN)c1-c1cc(Nc2cnc(C#N)cn2)n[nH]1`, the figures for the Potency in test [1] and in test [3] were 0.0103 µM (active) and 0.0411 µM (active), respectively.

On to `COc1ccc(S(=O)(=O)n2cnc3cc(C)c(C)cc32)cc1`, for which the max response in test [2] is -14.6%.

Take `C=C(C)C(=O)O[C@H]1C[C@@](C)(O)C2(O)CCC(C)(/C=C3/OC(=O)C(COC)=C31)O2` (stereo partly specified): the Potency in test [1] was 3.21 µM (active); in test [3], 10.1 µM (active).

As to `c1ccc(-c2cnn3cc(-c4ccc(OCCN5CCOCC5)cc4)cnc23)cc1`, in test [1], the Potency is 2.31 µM (active). For the same compound, the compound was called inactive in test [2] and in test [5].

For `CC(C)(N)c1ncc(-c2ccc(OC(F)(F)F)cc2)[nH]1`, the max response in test [2] was -18.6%; in test [4], -11.1%.

For the compound `O=S(=O)(NCc1cccc2ccccc12)c1cc(Cl)c(Oc2cccc(N3CCNCC3)c2)s1`, the Potency in test [1] was 10.3 µM (active); in test [3] it was 14.6 µM (active).

As for `CCCc1cc2c(N3CCN(C4=NCC(C)(C)S4)CC3)ncnc2s1`, the Potency in test [1] is 5.8 µM (active). For the same compound, the outcome in test [2] and in test [5] was inactive.

As to `CN1c2c(nc(N)[nH]c2=O)NC[C@@H]1CNc1ccc(C(=O)N[C@@H](CCC(=O)O)C(=O)O)cc1`, in test [2], the max response was -4.13%. Besides, in test [4], the call was inactive.

As for `CC(C)CCNC(=O)c1ccc2c(c1)nc(Nc1n[nH]c3ccc(-c4ccccc4OC(F)(F)F)cc13)n2C1CCC(O)CC1` (stereo unspecified), the Potency in test [1] was 9.2 µM (active). For the same compound, the outcome in test [2] and in test [5] was inactive.

`Nc1ncnc2c1c(-c1ccc(Cl)cc1)nn2-c1cccc(-c2cnnn2Cc2cccc(-c3ccccc3)c2)c1`: the max response in test [2] was -3.38%; in test [4] it was -15.9%.

The values are drawn from PubChem BioAssay (NCATS).
